Experimental data reported in PubChem BioAssay.
For some assays here: Potency and affinity values are given separately. The source made the active and inactive calls. Unless noted, how the calls were made is not given here.

Legend:
[1] = antimalarial activity against Dd2 strain (AID 2302;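 active means growth inhibition above 50% at the single 2 µM test dose, taken to imply half-maximal potency below 2 µM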;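 further: 0% = DMSO untreated growth and 100% = chloroquine plus artemisinin killed control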); conditions: P. falciparum Dd2 in RBCs, LDH growth readout, 72 h; at 2 µM; hits give high values
[2] = human hepatoma cell viability loss – ATP luminescence, cytotoxicity control for P. falciparum antimalarial project, primary screen (AID 2303;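 active means inhibition above 50%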;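 further: 0% = DMSO wells and 100% = digitonin-killed cells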); conditions: HepG2 viability, 24-48 h, at 10 µM, hits give high values
[3] = target: L-lactate dehydrogenase (Plasmodium falciparum (isolate CDC / Honduras)) (UniProt Q27743); test: PfLDH activity inhibition – cell lysate, 3D7 strain, counter-screen for P. falciparum growth inhibition project (AID 2304);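 further: 0% = vehicle and 100% = reference inhibitor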; conditions: P. falciparum 3D7 crude extract, LDH APAD/NBT absorbance; at 2 µM; hits give high values
[4] = inhibition of 3D7 malaria parasite growth – strain 3D7 (AID 2306);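 further: 0% = DMSO wells and 100% = chloroquine plus artemisinin control wells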; conditions: P. falciparum 3D7 erythrocytic growth, LDH absorbance, 72 h; at 2 µM; hits give high values
[5] = target: Calcium-dependent protein kinase 1 (Plasmodium falciparum (isolate 3D7)) (UniProt P62344); test: PfCDPK1 kinase inhibitors, biochemical, TCAMS library (AID 1159585; cut-off not given, nearly all actives have IC50 up to about 0.98 µM;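 further: inhibitors leave more ATP so luminescence rises with inhibition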); conditions: recombinant PfCDPK1, Kinase-Glo ATP depletion luminescence
[6] = target: Plasmodium falciparum protein kinase 6 (PK6, PF3D7_1337100) (UniProt Q8IDW1); test: PfPK6 kinase inhibitors, biochemical, TCAMS library (AID 1159586); conditions: recombinant PfPK6, Kinase-Glo ATP depletion luminescence
[7] = target: Protein kinase 7 (PK7), Plasmodium falciparum 3D7 (PF3D7_0213400) (UniProt Q7YTF7); test: inhibition of Plasmodium PK7 catalytic activity – biochemical, TCAMS antimalarial set, Kinase-Glo luminescence (AID 1159587); conditions: recombinant PfPK7, Kinase-Glo ATP depletion luminescence
[8] = target: Calcium-dependent protein kinase 4 (Plasmodium falciparum (isolate 3D7)) (UniProt Q8IBS5); test: PfCDPK4 kinase inhibitors, biochemical, TCAMS library (AID 1159588; cut-off not given, nearly all actives have IC50 up to about 0.91 µM); conditions: recombinant PfCDPK4, Kinase-Glo ATP depletion luminescence
Sequence of Calcium-dependent protein kinase 4 (Plasmodium falciparum (isolate 3D7)) (Q8IBS5 whole entry, looked up): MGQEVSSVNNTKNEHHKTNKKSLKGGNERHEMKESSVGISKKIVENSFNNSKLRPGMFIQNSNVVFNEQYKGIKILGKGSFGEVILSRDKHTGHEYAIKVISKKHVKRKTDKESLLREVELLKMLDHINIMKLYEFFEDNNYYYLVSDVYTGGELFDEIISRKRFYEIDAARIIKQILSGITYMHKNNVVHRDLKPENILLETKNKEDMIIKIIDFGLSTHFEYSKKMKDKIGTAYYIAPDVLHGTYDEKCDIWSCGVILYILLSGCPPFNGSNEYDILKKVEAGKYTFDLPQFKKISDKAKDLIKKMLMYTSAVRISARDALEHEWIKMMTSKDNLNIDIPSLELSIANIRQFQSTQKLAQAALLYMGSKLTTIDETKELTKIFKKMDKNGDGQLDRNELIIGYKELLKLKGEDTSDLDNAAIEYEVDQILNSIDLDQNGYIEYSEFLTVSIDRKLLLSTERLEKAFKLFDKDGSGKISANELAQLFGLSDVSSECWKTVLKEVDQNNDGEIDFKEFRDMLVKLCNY

Sequence of Plasmodium falciparum protein kinase 6 (PK6, PF3D7_1337100) (Q8IDW1 1-305): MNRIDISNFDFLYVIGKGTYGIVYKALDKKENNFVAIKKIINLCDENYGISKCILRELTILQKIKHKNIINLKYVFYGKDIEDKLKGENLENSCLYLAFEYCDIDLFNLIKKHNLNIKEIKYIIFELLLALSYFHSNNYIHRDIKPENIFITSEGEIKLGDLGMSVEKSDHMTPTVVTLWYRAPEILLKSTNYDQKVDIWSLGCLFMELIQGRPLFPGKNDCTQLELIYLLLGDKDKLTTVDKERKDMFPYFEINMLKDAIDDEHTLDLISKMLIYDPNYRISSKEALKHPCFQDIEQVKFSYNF
Sequence of Calcium-dependent protein kinase 1 (Plasmodium falciparum (isolate 3D7)) (P62344 whole entry, looked up): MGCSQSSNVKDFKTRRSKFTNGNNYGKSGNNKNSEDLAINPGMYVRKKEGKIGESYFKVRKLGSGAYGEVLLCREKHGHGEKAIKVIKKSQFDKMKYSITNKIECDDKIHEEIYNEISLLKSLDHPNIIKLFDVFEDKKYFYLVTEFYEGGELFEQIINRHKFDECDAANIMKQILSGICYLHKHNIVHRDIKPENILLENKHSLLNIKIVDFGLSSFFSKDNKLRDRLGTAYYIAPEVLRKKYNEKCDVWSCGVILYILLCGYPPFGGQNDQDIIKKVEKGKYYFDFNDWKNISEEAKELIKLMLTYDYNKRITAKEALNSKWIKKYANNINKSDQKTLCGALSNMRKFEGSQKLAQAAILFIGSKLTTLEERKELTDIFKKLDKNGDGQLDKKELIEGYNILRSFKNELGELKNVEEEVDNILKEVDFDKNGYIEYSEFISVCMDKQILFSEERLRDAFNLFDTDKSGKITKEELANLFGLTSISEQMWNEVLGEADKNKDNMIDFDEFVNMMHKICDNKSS
Sequence of L-lactate dehydrogenase (Plasmodium falciparum (isolate CDC / Honduras)) (Q27743 whole entry, looked up): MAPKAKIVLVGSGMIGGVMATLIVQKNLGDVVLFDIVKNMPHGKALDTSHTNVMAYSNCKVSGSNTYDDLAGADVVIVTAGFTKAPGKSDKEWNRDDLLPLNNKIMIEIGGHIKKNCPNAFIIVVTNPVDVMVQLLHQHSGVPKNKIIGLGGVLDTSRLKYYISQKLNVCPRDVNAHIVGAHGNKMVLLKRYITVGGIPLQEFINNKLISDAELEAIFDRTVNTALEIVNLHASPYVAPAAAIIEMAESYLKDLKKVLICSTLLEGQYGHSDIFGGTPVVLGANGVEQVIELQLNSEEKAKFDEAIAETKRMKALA
Sequence of Protein kinase 7 (PK7), Plasmodium falciparum 3D7 (PF3D7_0213400) (Q7YTF7 1-343): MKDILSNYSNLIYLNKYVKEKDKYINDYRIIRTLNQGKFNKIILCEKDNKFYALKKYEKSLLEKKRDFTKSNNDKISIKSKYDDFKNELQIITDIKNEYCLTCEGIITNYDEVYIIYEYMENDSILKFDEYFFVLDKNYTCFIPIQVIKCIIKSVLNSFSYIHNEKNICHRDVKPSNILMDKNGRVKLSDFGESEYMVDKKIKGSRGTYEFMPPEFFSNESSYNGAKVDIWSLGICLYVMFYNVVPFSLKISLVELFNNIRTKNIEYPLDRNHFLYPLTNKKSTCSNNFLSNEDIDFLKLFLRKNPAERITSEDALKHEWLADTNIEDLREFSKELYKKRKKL

COCCSc1nc2scc(C)c2c(=O)n1Cc1cccc(OC)c1
inactive: growth inhibition [1] 33% | inhibition [2] 0% | inhibition [3] -8% | outcome [5] | outcome [6] | outcome [7] | outcome [8]
active: growth inhibition [4] 92%

CC(=O)Nc1sc(C)c(C)c1CN1CCc2ccccc2C1
inactive: inhibition [2] -8% | inhibition [3] 1% | outcome [5] | outcome [6] | outcome [7] | outcome [8]
active: growth inhibition [1] 94% | growth inhibition [4] 93%

COc1cccc(NC(=O)COc2ccc(C(=O)Nc3nc4ccccc4[nH]3)cc2)c1
active: growth inhibition [4] 99%
inactive: growth inhibition [1] 29% | inhibition [2] 19% | inhibition [3] 0% | outcome [5] | outcome [6] | outcome [7] | outcome [8]

O=C(CCn1c2ccccc2c2ccccc21)NN=Cc1ccco1
inactive: growth inhibition [1] -3% | inhibition [2] 6% | inhibition [3] -3% | outcome [5] | outcome [6] | outcome [7] | outcome [8]
active: growth inhibition [4] 96%

c1ccc2c(c1)CN(Cc1ccsc1)CC1(CCN(Cc3c[nH]c4cnccc34)CC1)O2
inactive: inhibition [2] 38% | inhibition [3] -2% | outcome [5] | outcome [6] | outcome [7] | outcome [8]
active: growth inhibition [1] 75% | growth inhibition [4] 87%

O=C(CC(=O)C(F)(F)F)c1ccc2c(c1)OCO2
active: growth inhibition [4] 96%
inactive: growth inhibition [1] 0% | inhibition [2] 44% | inhibition [3] 0% | outcome [5] | outcome [6] | outcome [7] | outcome [8]

Cc1ccc(N2C(N)=NC(N)=NC2(C)C)cc1
inactive: growth inhibition [1] 20% | inhibition [2] 43% | inhibition [3] 0% | outcome [5] | outcome [6] | outcome [7] | outcome [8]
active: growth inhibition [4] 96%

CC(C)N1CCN(C(=O)c2ccc(CNCCCN3CCN(c4ccccc4C(F)(F)F)CC3)s2)CC1
inactive: growth inhibition [1] 42% | inhibition [2] 32% | inhibition [3] -7% | outcome [5] | outcome [6] | outcome [7] | outcome [8]
active: growth inhibition [4] 98%

NC(N)=Nc1nc(-c2ccc(NCc3ccc(CNc4cccc(-c5csc(N=C(N)N)n5)c4)cc3)cc2)cs1
inactive: inhibition [2] 11% | inhibition [3] 0% | outcome [5] | outcome [6] | outcome [7] | outcome [8]
active: growth inhibition [1] 99% | growth inhibition [4] 102%

CC(C)N1CCC(N(Cc2ccc(-c3ccc(C(F)(F)F)cc3)cc2)C(=O)Cn2c(SCc3cccc(F)c3F)cc(=O)c3ccccc32)CC1
inactive: inhibition [3] 1% | outcome [5] | outcome [6] | outcome [7] | outcome [8]
active: growth inhibition [1] 77% | inhibition [2] 52% | growth inhibition [4] 100%

COc1ccc(-c2cccc(NC(=O)c3ccc(C#N)cc3)c2)cc1CN1CCN(C)CC1
inactive: growth inhibition [1] 2% | inhibition [2] 24% | inhibition [3] -3% | outcome [5] | outcome [6] | outcome [7] | outcome [8]
active: growth inhibition [4] 93%

O=C(NCCCCN1CCC(O)(c2ccc(Cl)cc2)CC1)c1ccc(Br)cc1
active: growth inhibition [4] 82%
inactive: growth inhibition [1] 48% | inhibition [2] 41% | inhibition [3] 4% | outcome [5] | outcome [6] | outcome [7] | outcome [8]

Cc1ccccc1C1CCN(c2ncc(C(=O)Nc3ccccc3)cc2Cl)CC1
active: growth inhibition [1] 83% | growth inhibition [4] 83%
inactive: inhibition [2] 29% | inhibition [3] -3% | outcome [5] | outcome [6] | outcome [7] | outcome [8]

COc1ccc(O)c(Cc2cnc3nc(N)nc(N)c3c2C)c1
active: growth inhibition [1] 74% | inhibition [2] 56% | growth inhibition [4] 94%
inactive: inhibition [3] 5% | outcome [5] | outcome [6] | outcome [7] | outcome [8]

NC(=O)C1CCN(Cc2ccc(-c3ccc(-c4nc5ccc(C(F)(F)F)cc5[nH]4)s3)cc2)CC1
active: growth inhibition [1] 91% | growth inhibition [4] 99%
inactive: inhibition [2] 22% | inhibition [3] -5% | outcome [5] | outcome [6] | outcome [7] | outcome [8]

c1ccc2[nH]c(-c3ccc(-c4ccc(CN5CCC(N6CCCCC6)CC5)cc4)s3)nc2c1
inactive: inhibition [2] 26% | inhibition [3] -5% | outcome [5] | outcome [6] | outcome [7] | outcome [8]
active: growth inhibition [1] 100% | growth inhibition [4] 99%

Cc1cc(N[C@@H](Cc2ccccc2)C(=O)NC2CCCC2)nc(NCCOc2ccccc2)n1
active: growth inhibition [4] 98%
inactive: growth inhibition [1] 48% | inhibition [2] 40% | inhibition [3] 0% | outcome [5] | outcome [6] | outcome [7] | outcome [8]

c1ccc(N2CCN(c3cc(-c4cccnc4)nc(-c4ccncc4)n3)CC2)nc1
inactive: growth inhibition [1] 22% | inhibition [2] 22% | inhibition [3] -2% | outcome [5] | outcome [6] | outcome [7] | outcome [8]
active: growth inhibition [4] 99%

O=C(/C=C/c1ccc(Cl)c(Cl)c1)NCCCCCN1CCC(NC(=O)NC2CCCCCC2)CC1
inactive: growth inhibition [1] 41% | inhibition [2] 15% | inhibition [3] -3% | outcome [5] | outcome [6] | outcome [7] | outcome [8]
active: growth inhibition [4] 99%

CC(C)(CNCc1cc(Cl)cc(Cl)c1)c1nc(-c2ccc(Cl)c(O)c2)c(-c2ccnc(N)n2)[nH]1
inactive: growth inhibition [1] 2% | inhibition [3] -1% | outcome [5] | outcome [6] | outcome [7] | outcome [8]
active: inhibition [2] 54% | growth inhibition [4] 92%

COc1ccc2nc3cc(Cl)ccc3c(Nc3ccc(Sc4ccc(Nc5c6ccc(Cl)cc6nc6ccc(OC)cc56)cc4)cc3)c2c1
active: growth inhibition [1] 94% | growth inhibition [4] 92%
inactive: inhibition [2] 1% | inhibition [3] -4% | outcome [5] | outcome [6] | outcome [7] | outcome [8]

OC[C@H](Nc1nc(C(Oc2ccccc2)c2ccccc2)nc2[nH]ncc12)c1ccccc1 (stereo partly specified)
inactive: growth inhibition [1] 45% | inhibition [2] 0% | inhibition [3] -4% | outcome [5] | outcome [6] | outcome [7] | outcome [8]
active: growth inhibition [4] 98%

COc1ccc2ncc(C)c(CCN3CCC(NCc4ccc5c(n4)NC(=O)CS5)CC3)c2c1
active: growth inhibition [1] 53% | growth inhibition [4] 100%
inactive: inhibition [2] 14% | inhibition [3] -4% | outcome [5] | outcome [6] | outcome [7] | outcome [8]

CCOc1ccc(C(C)NC(=O)Cc2ccccc2F)cc1OCC (stereo unspecified)
active: growth inhibition [4] 96%
inactive: growth inhibition [1] 44% | inhibition [2] 15% | inhibition [3] 6% | outcome [5] | outcome [6] | outcome [7] | outcome [8]

Nc1nc(N)c2c(ccn2Cc2cc3c(cc2Cl)OCO3)n1
active: inhibition [2] 67% | growth inhibition [4] 98%
inactive: growth inhibition [1] 11% | inhibition [3] -3% | outcome [5] | outcome [6] | outcome [7] | outcome [8]

CCCCN(Cc1cnccc1-c1ccc(Br)cc1)c1ccc(C(O)(C(F)(F)F)C(F)(F)F)cc1
inactive: growth inhibition [1] 45% | inhibition [2] 10% | inhibition [3] 6% | outcome [5] | outcome [6] | outcome [7] | outcome [8]
active: growth inhibition [4] 87%

O=S(=O)(Nc1cc2c(cc1O)CCNCC2)c1ccc(-c2ccc(Cl)cc2)cc1
active: growth inhibition [4] 99%
inactive: growth inhibition [1] 0% | inhibition [2] 10% | inhibition [3] 3% | outcome [5] | outcome [6] | outcome [7] | outcome [8]

CCC(=O)N(c1ccccc1)C1CCN(CCCC(NC(=O)Nc2cc(C(F)(F)F)cc(C(F)(F)F)c2)c2ccc(Cl)c(Cl)c2)CC1 (stereo unspecified)
active: growth inhibition [4] 99%
inactive: growth inhibition [1] 18% | inhibition [2] 29% | inhibition [3] -5% | outcome [5] | outcome [6] | outcome [7] | outcome [8]

O=C(Nc1cn(-c2ccc(OCc3cccc(F)c3)c(Cl)c2)c2ncncc12)c1ccncc1
inactive: inhibition [2] 13% | inhibition [3] 0% | outcome [5] | outcome [6] | outcome [7] | outcome [8]
active: growth inhibition [1] 81% | growth inhibition [4] 100%

Cc1ccc2ccccc2c1CCCON1C(N)=NC(N)=NC1(C)C
active: growth inhibition [1] 97% | inhibition [2] 65% | growth inhibition [4] 95%
inactive: inhibition [3] 5% | outcome [5] | outcome [6] | outcome [7] | outcome [8]

COCCNCc1cccc(-c2cccc(CNC3CCN(Cc4ccccc4)CC3)c2)c1
inactive: inhibition [2] 28% | inhibition [3] -4% | outcome [5] | outcome [6] | outcome [7] | outcome [8]
active: growth inhibition [1] 99% | growth inhibition [4] 101%

COc1ccc2nccc([C@@H](O)CN3CCC(NCc4cc5c(Cl)cccc5[nH]4)CC3)c2c1
active: growth inhibition [1] 74% | growth inhibition [4] 101%
inactive: inhibition [2] 40% | inhibition [3] 1% | outcome [5] | outcome [6] | outcome [7] | outcome [8]

COc1cc(C(C)C)ccc1C1CCN(CCCCNC(=O)c2ccc(NC(=O)c3ccc(Cl)cc3)cc2)CC1
inactive: inhibition [3] 3% | outcome [5] | outcome [6] | outcome [7] | outcome [8]
active: growth inhibition [1] 99% | inhibition [2] 100% | growth inhibition [4] 98%

Cn1ccnc1Sc1ncccc1[N+](=O)[O-]
active: growth inhibition [4] 96%
inactive: growth inhibition [1] 2% | inhibition [2] 0% | inhibition [3] -3% | outcome [5] | outcome [6] | outcome [7] | outcome [8]

c1ccc(-c2[nH]c3ccccc3c2CN2CCC(N3CCCCC3)CC2)nc1
inactive: inhibition [2] 13% | inhibition [3] -3% | outcome [5] | outcome [6] | outcome [7] | outcome [8]
active: growth inhibition [1] 82% | growth inhibition [4] 101%

CN(CCON1C(N)=NC(N)=NC1(C)C)c1ccccc1
active: growth inhibition [1] 93% | inhibition [2] 64% | growth inhibition [4] 97%
inactive: inhibition [3] 1% | outcome [5] | outcome [6] | outcome [7] | outcome [8]

CC[C@H]1CN2CCc3cc(OC)c(OC)cc3[C@@H]2C[C@@H]1CC1=NCCc2c1[nH]c1ccc(OCc3ccccc3)cc21
inactive: inhibition [3] -2% | outcome [5] | outcome [6] | outcome [7] | outcome [8]
active: growth inhibition [1] 89% | inhibition [2] 57% | growth inhibition [4] 101%
